Composite z-score and z-score data for five compounds are collected here from PubChem BioAssay.

The source made the active and inactive calls.

In assay [1] the test system is Plasmodium falciparum Sir2 (PF13_0152, Sir2A). In words: Plasmodium falciparum Sir2A binding compounds – biochemical, small-molecule microarray, 635 nm fluorescence, primary screen (AID 1098).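 Further: score merges spot fluorescence intensity with its signal-to-noise ratio.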 The following applies: fluorescence 635 nm, higher = more signal.
Assay [2] in a line: probe aDKK1 binding to arrayed compounds – biochemical, biotinylated probe, 635/667 nm fluorescence, primary screen (AID 1099).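 Further: score merges 667nm spot fluorescence with signal to noise across triplicate slides.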 The following applies: small-molecule microarray, higher = more signal.
Assay [3] in a line: probe aCHRDL2 binding to arrayed compounds – biochemical, biotinylated probe, 635/667 nm fluorescence, primary screen (AID 1100). The following applies: small-molecule microarray, higher = more signal.
A short description of assay [4]: change in splice reporter luminescence, either direction, cell-based, HEK293, spliceosome inhibition project, primary screen (AID 1101).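 Further: HEK293 cells carrying a splicing-competent luciferase reporter gene; test concentration not given here.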 The following applies: HEK293 splicing luciferase reporter, 24 h, higher = more signal, called active from +8 up or from −8 down.
In assay [5] the target is Fibroblast growth factor 10 (Homo sapiens) (UniProt O15520). Briefly: compounds binding fibroblast growth factor 10 – biochemical, small-molecule microarray, 635 nm fluorescence, primary screen (AID 1102). To be noted: FGF10 binding, fluorescence 635 nm, higher = more signal.
Assay [6] deals with glycogen synthase kinase-3 (GSK3A per assay name; protocol says GSK3B). Briefly: compounds binding glycogen synthase kinase-3 – biochemical, small-molecule microarray, 635 nm fluorescence, GSK3A, primary screen (AID 1103). Further: the record names both GSK3A and GSK3B. To be noted: fluorescence 635 nm, higher = more signal.
Assay [7] addresses Epidermal growth factor receptor (Homo sapiens) (UniProt P00533). In words: compounds binding epidermal growth factor receptor – biochemical, small-molecule microarray, 635 nm fluorescence, primary screen (AID 1104).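 Further: score merges 667 nm emission intensity with spot signal to noise over triplicate slides.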 The following applies: EGFR binding, higher = more signal.
Assay [8] concerns the target Follistatin-related protein 3 (Homo sapiens) (UniProt O95633). In words: compounds binding follistatin-related protein 3 – biochemical, small-molecule microarray, 635 nm fluorescence, primary screen (AID 1105).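 Further: score merges emission near 667 nm and signal to noise per printed spot across three slides.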 To be noted: FSTL3 binding, higher = more signal.
Assay [9] addresses Dickkopf-related protein 1 (Homo sapiens) (UniProt O94907). Briefly: small molecules binding DKK1 protein – biochemical, small-molecule microarray, 635 nm fluorescence scan, primary screen (AID 1106).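 Further: score merges emission near 667 nm with signal to noise over three replicate slides.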 The following applies: higher = more signal.
Assay [10] has as its system Inhibin beta A chain (activin A). Briefly: small molecules binding activin A – biochemical, small-molecule microarray, 635 nm fluorescence scan, primary screen (AID 1107).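 Further: mouse activin A protein probed at 4.33 µg/mL on printed slides; score merges bound-protein fluorescence near 667 nm with spot signal-to-noise.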 To be noted: INHBA, higher = more signal.
Assay [11] deals with Human papillomavirus type 1a protein E7 (residues 44-93). Briefly: small molecules binding HPV E7 44-93 – biochemical, small-molecule microarray, residues 44-93, 635 nm fluorescence, primary screen (AID 1108).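 Further: E7 fragment applied at 1 µg/mL in TBST for 1 h at 4 C; score combines spot fluorescence with its signal to noise ratio.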 The following applies: fluorescence 635 nm, higher = more signal.
The nature of assay [12]: hepatitis C replication reporter changes, two-sided – Huh7 cells, luciferase reporter, HCV replication inhibitor project, primary screen (AID 1109).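 Further: huh7 hepatoma cells harbouring a luciferase neomycin HCV replicon reporter; luciferase luminescence as measure of HCV replicon replication; test concentration not given here.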 The following applies: Huh7 HCV replicon luciferase reporter, 48 h; higher = more signal.
Assay [13] concerns the target Left-right determination factor 2 (Homo sapiens) (UniProt O00292). Briefly: small molecules binding LEFTY2 protein – biochemical, small-molecule microarray, 635 nm fluorescence scan, primary screen (AID 1110). To be noted: higher = more signal.
Assay [14] deals with Calmodulin-1 (Homo sapiens) (UniProt P0DP23). In words: small molecules binding calmodulin-1 with EGTA – biochemical, small-molecule microarray, Cy5-labelled CALM1, profiling panel (AID 1111).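 Further: labelled calmodulin applied in Tris saline Tween buffer holding calcium plus EGTA and DTT.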 The following applies: Cy5-CALM1 binding fluorescence, higher = more signal.
For assay [15] the target is unchanged. In words: small molecules binding Ca-loaded calmodulin-1 – biochemical, small-molecule microarray, Cy5-labelled CALM1, plus calcium, artefact control for SMM control-protein annotation, profiling panel (AID 1112).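 Further: score merges spot fluorescence with signal to noise from triplicate slides.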 To be noted: Cy5-CALM1 binding fluorescence, higher = more signal.
A short description of assay [16]: probe aWnt5a binding to arrayed compounds – biochemical, biotinylated probe, 635/667 nm fluorescence, primary screen (AID 1113).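 Further: score merges 667 nm fluorescence intensity with signal-to-noise per printed feature.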 The following applies: small-molecule microarray, higher = more signal.
Assay [17] is described as follows: probe aShh binding to arrayed compounds – biochemical, biotinylated probe, 635/667 nm fluorescence, primary screen (AID 1114).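 Further: probe is biotin-labelled aShh protein from a stem cell growth factor screen; measures binding of labelled protein to compounds printed on the slide; score merges feature fluorescence at 667 nm with signal-to-noise.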 To be noted: small-molecule microarray, higher = more signal.
Assay [18] in a line: probe aNog binding to arrayed compounds – biochemical, biotinylated probe, 635/667 nm fluorescence, primary screen (AID 1115).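 Further: probe is biotinylated aNog protein used at 0.15 µg/mL for 1 h at 4 C; z-score combines 667 nm fluorescence of each spot with its signal to noise.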 The following applies: small-molecule microarray, higher = more signal.
Assay [19] addresses Torsin-1A-interacting protein 1 (Homo sapiens) (UniProt Q5JTV8). In words: compound microarray binding of lysate hLAP1 – cell lysate, small-molecule microarray, COS7 lysate, 635/667 nm fluorescence, primary screen (AID 1116). The following applies: 635 nm fluorescence, higher = more signal.
For assay [20], the target named is Alpha-bungarotoxin (Bungarus multicinctus) (UniProt P60615). Briefly: compounds binding labelled alpha-BTX control protein – biochemical, small-molecule microarray, Alexa647 label, 635/667 nm fluorescence, artefact control for SMM control protein annotation, profiling panel (AID 1117). To be noted: alpha-BTX-A647 binding fluorescence, higher = more signal.
Sequence of Alpha-bungarotoxin (Bungarus multicinctus) (P60615 whole entry, looked up): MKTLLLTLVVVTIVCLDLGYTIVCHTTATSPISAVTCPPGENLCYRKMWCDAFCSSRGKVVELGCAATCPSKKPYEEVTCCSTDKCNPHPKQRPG

Sequence of Dickkopf-related protein 1 (Homo sapiens) (O94907 whole entry, looked up): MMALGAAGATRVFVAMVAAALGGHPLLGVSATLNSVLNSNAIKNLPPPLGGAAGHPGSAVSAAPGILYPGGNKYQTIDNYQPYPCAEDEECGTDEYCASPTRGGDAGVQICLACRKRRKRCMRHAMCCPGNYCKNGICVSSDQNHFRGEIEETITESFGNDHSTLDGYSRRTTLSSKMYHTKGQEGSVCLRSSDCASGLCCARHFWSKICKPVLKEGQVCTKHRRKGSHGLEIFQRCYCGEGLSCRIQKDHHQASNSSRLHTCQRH
Sequence of Torsin-1A-interacting protein 1 (Homo sapiens) (Q5JTV8 whole entry, looked up): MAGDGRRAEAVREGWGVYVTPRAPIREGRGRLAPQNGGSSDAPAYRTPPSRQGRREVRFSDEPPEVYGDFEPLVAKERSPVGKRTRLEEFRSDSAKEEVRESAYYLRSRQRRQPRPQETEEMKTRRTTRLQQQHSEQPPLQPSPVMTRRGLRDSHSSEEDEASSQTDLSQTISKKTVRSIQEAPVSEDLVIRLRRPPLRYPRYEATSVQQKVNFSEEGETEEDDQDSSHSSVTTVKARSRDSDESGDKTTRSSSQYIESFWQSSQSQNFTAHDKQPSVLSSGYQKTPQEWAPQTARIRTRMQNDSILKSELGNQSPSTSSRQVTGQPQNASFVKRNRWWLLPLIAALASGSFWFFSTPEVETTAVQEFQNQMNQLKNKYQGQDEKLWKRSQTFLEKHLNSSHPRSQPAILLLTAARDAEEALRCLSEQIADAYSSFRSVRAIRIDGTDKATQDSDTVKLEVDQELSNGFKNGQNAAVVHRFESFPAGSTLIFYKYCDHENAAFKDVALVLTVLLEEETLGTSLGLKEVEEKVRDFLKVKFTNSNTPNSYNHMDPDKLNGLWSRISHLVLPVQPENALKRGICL
Sequence of Epidermal growth factor receptor (Homo sapiens) (P00533 whole entry, looked up): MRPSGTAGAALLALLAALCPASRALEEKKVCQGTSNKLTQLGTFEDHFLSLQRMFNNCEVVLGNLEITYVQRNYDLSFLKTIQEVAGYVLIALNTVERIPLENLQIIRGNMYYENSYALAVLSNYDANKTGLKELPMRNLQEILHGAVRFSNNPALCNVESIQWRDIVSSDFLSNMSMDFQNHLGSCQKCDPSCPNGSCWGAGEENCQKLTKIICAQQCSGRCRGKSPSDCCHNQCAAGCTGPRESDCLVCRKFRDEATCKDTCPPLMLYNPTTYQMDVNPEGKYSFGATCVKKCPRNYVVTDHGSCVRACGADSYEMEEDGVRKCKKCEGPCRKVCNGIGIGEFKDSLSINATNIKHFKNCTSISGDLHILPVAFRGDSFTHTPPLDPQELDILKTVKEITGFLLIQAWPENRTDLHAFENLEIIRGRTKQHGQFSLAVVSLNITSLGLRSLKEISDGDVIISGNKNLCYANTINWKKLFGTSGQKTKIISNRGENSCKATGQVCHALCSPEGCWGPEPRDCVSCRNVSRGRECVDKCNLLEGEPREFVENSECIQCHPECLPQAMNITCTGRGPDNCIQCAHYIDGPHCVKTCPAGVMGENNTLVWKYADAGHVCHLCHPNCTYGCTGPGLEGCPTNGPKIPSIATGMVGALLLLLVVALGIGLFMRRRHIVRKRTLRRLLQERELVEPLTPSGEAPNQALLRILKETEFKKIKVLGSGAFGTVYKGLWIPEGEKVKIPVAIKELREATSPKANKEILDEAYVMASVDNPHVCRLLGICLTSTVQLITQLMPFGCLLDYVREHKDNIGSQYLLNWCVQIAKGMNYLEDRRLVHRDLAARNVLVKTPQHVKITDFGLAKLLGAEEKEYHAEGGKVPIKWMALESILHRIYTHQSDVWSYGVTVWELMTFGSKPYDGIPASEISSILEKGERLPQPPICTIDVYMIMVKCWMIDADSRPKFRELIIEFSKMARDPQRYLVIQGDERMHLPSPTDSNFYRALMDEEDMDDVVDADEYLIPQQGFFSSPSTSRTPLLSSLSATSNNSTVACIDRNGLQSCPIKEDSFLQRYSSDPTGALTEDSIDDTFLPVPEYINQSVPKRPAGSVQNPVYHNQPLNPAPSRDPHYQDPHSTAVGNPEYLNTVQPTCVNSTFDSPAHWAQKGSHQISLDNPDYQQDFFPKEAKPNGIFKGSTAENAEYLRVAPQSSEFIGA
Sequence of Fibroblast growth factor 10 (Homo sapiens) (O15520 whole entry, looked up): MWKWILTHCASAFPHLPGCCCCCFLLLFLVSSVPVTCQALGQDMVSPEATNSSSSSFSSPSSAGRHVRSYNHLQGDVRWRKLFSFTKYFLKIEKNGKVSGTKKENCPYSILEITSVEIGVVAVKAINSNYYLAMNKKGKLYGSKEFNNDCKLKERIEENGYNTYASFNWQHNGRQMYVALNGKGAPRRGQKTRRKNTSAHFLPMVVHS
Sequence of Follistatin-related protein 3 (Homo sapiens) (O95633 whole entry, looked up): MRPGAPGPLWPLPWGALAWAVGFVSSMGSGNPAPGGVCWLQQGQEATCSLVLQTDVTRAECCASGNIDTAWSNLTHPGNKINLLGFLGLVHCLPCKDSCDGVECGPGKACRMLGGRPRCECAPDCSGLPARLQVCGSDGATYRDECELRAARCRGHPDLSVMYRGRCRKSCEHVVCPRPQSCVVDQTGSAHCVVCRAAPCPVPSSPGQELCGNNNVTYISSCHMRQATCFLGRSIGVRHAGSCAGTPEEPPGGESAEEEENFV
Sequence of Left-right determination factor 2 (Homo sapiens) (O00292 whole entry, looked up): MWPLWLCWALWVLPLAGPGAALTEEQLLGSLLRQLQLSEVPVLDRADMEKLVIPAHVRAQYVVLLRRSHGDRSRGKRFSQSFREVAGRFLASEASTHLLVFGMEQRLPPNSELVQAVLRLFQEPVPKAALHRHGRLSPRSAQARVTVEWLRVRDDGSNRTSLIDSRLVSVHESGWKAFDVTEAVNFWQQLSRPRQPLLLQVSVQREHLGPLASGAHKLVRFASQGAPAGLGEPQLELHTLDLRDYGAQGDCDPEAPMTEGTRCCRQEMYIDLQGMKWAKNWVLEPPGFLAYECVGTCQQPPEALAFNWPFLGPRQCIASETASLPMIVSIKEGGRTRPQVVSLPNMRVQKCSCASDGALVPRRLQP

As to `C=C(COC)C(=O)CC[C@H](OC(=O)c1ccccc1-c1ccccc1C(=O)O)c1cccc(OCCO)c1`, the composite z-score in [1] was 1.74; in assay [2], -0.0615; in assay [3] it was -0.462; in assay [5], 1.71; in [6], 0.829; in assay [7], 0.397. Moreover, the composite z-score is 1.33 in assay [8]; 1.94 in [9]; 1.01 in assay [10]; 1.4 in [11]; 0.757 in assay [13]; 3.03 in assay [14]. Moreover, the composite z-score in [15] was 0.733; in [16], 0.0519; in [17], -0.17; in assay [18], 0.0519; in assay [19], 3.73; in assay [20], -0.151. The z-score was -3.03 (inactive) in [4] and -3.1 in [12].

With `COC(=O)c1c(CC[C@@H](CO)NC(=O)N[C@H](Cn2cc(-c3cncn3C)nn2)C(C)C)oc(C(C)=O)c1C(=O)OC`, the composite z-score in [1] was 0.844; in [2], -0.203; in [3], -0.342; in [5] it was 0.512; in assay [6], 0.861; in [7] it was 0.363. Also, the composite z-score in assay [8] was 0.165; in assay [9] it was 0.265; in [10], -0.253; in [11], 0.873; in assay [13], 0.332; in assay [14], -0.055. The composite z-score in assay [15] was -0.333; in assay [16], -0.1; in [17], -0.2; in [18], 0.0668; in assay [19], 0.542; in [20], -0.115. Further, the values for the z-score in assay [4] and in [12] were -1.93 (inactive) and 0.0688, respectively.

`COC(=O)[C@@]1(Cc2ccccc2N=[N+]=[N-])N=C(c2ccc(OCCCO)cc2)O[C@H]1c1ccccc1CN=[N+]=[N-]`: the composite z-score was 1.16 in [1]; 0.733 in assay [2]; 0.771 in assay [3]; 0.468 in [5]; 0.393 in assay [6]; -0.34 in assay [7]. Also, the composite z-score is -0.0014 in assay [8]; -0.304 in [9]; 1.13 in assay [10]; 0.403 in [11]; -0.417 in assay [13]; 0.559 in [14]. For the same compound, the composite z-score is 0.0128 in assay [15]; -0.0758 in assay [16]; -0.136 in assay [17]; 1.01 in assay [18]; 0.889 in assay [19]; 1.28 in [20]. The results for the z-score in assay [4] and in assay [12] were 1.07 (inactive) and -3.35, respectively.

As for `COC(=O)C1=CC(c2ccc(CO)cc2)=CC(C2CC2)N(Cc2sc3ccccc3c2Cl)C=C1C(=O)OC` (stereo not given), the composite z-score stood at 1.55 in assay [1]; 1.02 in assay [2]; 0.978 in assay [3]; 0.855 in assay [5]; 1.3 in assay [6]; 0.242 in [7]. Moreover, the composite z-score in assay [8] worked out at 1.19; in [9] it was 0.304; in assay [10], 0.715; in assay [11] it was 1.29; in assay [13] it was 0.204; in assay [14], 2.45. For the same compound, the composite z-score in assay [15] amounted to 0.975; in assay [16], 0.0017; in assay [17] it was 0.246; in assay [18], 1.38; in assay [19], 2.42; in assay [20] it was 2.75. Also, the z-score is -1.16 (inactive) in assay [4] and -1.27 in [12].

With `C[N+](C)(C)CCCC[C@@H]1NC(=O)[C@H]2C[C@@H](C(=O)NCc3ccc(F)cc3)[C@@H](c3cccc(OCCO)c3)N2C1=O`, the composite z-score in [1] is 0.459; in assay [2] it was 0.0243; in [3] it was 0.479; in [5], 0.988; in assay [6], 0.519; in [7], 0.139. Also, the composite z-score is 0.954 in assay [8]; 0.885 in [9]; -0.7 in assay [10]; 0.276 in assay [11]; 0.503 in assay [13]; 0.884 in [14]. Moreover, the composite z-score is 0.869 in assay [15]; -0.0522 in [16]; -0.0904 in assay [17]; 0.0519 in assay [18]; 1.42 in assay [19]; 1.15 in assay [20]. For the same compound, the values for the z-score in [4] and in assay [12] were -0.178 (inactive) and 0.328, respectively.
